Holding throughout (test): DAPPL (digital affinity profiling via proximity ligation, sequencing); 10 mM Tris-HCl pH 7.5, 50 mM NaCl, 1 mM DTT, 4% glycerol, room temperature, 30 min; GST-TFs on glutathione beads, 16-mer random dsDNA library, 0.1% formaldehyde crosslink after washing; high values mean tight binding
In one experiment the target is T1, FEV (Homo sapiens, UniProt Q99581 1-238).
T1 sequence: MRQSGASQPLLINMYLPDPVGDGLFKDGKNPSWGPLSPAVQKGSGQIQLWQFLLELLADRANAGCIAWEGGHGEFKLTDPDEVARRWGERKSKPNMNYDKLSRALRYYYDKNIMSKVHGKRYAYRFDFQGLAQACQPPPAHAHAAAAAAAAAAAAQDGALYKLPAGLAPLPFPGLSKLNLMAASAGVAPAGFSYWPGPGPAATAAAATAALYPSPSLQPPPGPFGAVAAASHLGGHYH
To be noted: protein: recombinant; tags: N-terminal GST; dsDNA, one strand shown. The gist of the method: (§1)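 Binding signal is each hexamer's read frequency for a factor divided by its frequency in the tag-only sample. The factors were GST-fused human transcription factors from yeast, captured on glutathione beads, DNA-barcoded and pooled with that sample. Pools were incubated with 200 nmole of a random double-stranded 16-mer DNA library in Tris/NaCl/DTT/glycerol buffer at room temperature for 30 min, then washed, crosslinked with 0.1% formaldehyde, proximity-ligated with BsaI/T4 ligase (1 h, 37 °C), PCR-amplified and sequenced on an Illumina NextSeq500.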

For the next experiment, the target named is ETV5 (Homo sapiens, UniProt P41161 1-510). The conditions noted are these: protein: recombinant; tags: N-terminal GST; dsDNA, one strand shown. The gist of the method: as §1
Sequence of ETV5 (P41161 whole entry): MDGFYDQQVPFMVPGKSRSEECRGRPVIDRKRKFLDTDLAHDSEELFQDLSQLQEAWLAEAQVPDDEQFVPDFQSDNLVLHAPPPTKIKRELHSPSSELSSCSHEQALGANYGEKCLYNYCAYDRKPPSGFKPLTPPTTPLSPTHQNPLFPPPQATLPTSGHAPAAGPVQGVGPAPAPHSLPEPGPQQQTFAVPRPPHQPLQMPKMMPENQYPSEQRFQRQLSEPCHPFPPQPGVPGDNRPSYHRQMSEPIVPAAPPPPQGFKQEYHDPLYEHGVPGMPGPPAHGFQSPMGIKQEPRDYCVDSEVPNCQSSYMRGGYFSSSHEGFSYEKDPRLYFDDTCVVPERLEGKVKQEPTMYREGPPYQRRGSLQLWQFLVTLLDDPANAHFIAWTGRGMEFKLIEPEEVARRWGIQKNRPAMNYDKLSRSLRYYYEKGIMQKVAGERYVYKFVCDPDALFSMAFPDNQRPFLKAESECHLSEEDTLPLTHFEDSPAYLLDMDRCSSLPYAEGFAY
For another experiment, the target named is HSF1 (Homo sapiens, UniProt Q00613 1-529). The conditions noted are these: protein: recombinant; tags: N-terminal GST; chain copies: 3; dsDNA, one strand shown. The gist of the method:
as §1

In another experiment the target is T2, SPIC (Homo sapiens, UniProt Q8N5J4 1-248).
T2 sequence: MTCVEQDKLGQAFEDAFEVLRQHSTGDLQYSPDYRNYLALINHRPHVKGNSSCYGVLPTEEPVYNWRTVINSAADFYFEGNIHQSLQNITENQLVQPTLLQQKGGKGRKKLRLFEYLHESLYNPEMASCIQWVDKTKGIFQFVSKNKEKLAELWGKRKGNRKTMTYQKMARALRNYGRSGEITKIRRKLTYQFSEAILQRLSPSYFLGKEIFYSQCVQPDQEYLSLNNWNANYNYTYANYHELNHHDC
To be noted: protein: recombinant; tags: N-terminal GST; dsDNA, one strand shown. Put shortly: as §1

The next experiment has as its target ELF4 (Homo sapiens, UniProt Q99607 1-663). The conditions noted are these: protein: recombinant; tags: N-terminal GST; dsDNA, one strand shown. The gist of the method:
as §1

The next experiment concerns the target T3, ELK4 (Homo sapiens, UniProt P28324-2 1-405).
T3 sequence: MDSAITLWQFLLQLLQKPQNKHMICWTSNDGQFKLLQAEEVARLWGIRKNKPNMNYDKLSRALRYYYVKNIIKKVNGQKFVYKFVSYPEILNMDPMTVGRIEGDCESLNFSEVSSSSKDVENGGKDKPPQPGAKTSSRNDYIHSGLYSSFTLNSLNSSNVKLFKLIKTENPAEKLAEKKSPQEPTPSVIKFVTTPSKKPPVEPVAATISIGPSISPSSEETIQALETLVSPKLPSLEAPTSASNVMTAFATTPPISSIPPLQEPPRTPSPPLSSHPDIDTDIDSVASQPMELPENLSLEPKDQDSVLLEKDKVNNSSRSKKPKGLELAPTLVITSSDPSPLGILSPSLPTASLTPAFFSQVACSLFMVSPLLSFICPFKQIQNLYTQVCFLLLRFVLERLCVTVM
The conditions noted are these: protein: recombinant; tags: N-terminal GST; dsDNA, one strand shown. Put shortly:
as §1

The next experiment deals with T4, ETV2 (Homo sapiens, UniProt O00321 1-342).
T4 sequence: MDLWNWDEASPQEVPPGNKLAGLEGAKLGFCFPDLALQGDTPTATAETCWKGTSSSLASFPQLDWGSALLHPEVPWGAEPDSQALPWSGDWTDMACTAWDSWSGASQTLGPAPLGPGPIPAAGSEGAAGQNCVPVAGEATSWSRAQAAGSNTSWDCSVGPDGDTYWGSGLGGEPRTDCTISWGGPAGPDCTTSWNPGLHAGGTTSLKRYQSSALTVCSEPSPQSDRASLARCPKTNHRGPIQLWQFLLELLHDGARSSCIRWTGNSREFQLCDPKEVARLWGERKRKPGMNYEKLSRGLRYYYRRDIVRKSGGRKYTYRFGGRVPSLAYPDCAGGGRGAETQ
The conditions noted are these: protein: recombinant; tags: N-terminal GST; dsDNA, one strand shown. Put shortly:
as §1

The next experiment has as its target T5, ELF3 (Homo sapiens, UniProt P78545 1-371).
T5 sequence: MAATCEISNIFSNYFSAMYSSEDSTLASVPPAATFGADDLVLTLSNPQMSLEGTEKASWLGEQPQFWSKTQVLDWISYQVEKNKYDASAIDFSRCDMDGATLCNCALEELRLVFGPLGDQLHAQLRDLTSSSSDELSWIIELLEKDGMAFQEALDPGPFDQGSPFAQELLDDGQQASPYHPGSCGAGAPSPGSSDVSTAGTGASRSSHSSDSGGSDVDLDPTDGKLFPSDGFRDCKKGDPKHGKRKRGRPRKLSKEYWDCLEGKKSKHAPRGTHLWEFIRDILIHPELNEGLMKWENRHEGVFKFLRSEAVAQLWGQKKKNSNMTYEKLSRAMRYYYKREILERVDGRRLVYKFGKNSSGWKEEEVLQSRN
The conditions noted are these: protein: recombinant; tags: N-terminal GST; dsDNA, one strand shown. The gist of the method: as §1

The target of the next experiment is CRX (Homo sapiens, UniProt O43186 1-299). The conditions noted are these: protein: recombinant; tags: N-terminal GST; dsDNA, one strand shown. Put shortly: as §1
Sequence of CRX (O43186 whole entry): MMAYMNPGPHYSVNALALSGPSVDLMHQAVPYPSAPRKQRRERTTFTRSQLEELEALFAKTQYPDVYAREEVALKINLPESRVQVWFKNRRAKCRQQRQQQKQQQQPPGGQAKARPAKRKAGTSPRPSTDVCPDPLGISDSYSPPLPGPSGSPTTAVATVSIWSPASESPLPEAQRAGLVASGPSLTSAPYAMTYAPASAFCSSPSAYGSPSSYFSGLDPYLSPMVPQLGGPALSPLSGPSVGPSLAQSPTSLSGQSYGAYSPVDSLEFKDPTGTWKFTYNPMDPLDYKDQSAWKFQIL
Another experiment concerns the target ETV1 (Homo sapiens, UniProt P50549 1-477). To be noted: protein: recombinant; tags: N-terminal GST; dsDNA, one strand shown. Put shortly:
as §1

The target in a further experiment is T6, ERF (Homo sapiens, UniProt P50548 1-548).
T6 sequence: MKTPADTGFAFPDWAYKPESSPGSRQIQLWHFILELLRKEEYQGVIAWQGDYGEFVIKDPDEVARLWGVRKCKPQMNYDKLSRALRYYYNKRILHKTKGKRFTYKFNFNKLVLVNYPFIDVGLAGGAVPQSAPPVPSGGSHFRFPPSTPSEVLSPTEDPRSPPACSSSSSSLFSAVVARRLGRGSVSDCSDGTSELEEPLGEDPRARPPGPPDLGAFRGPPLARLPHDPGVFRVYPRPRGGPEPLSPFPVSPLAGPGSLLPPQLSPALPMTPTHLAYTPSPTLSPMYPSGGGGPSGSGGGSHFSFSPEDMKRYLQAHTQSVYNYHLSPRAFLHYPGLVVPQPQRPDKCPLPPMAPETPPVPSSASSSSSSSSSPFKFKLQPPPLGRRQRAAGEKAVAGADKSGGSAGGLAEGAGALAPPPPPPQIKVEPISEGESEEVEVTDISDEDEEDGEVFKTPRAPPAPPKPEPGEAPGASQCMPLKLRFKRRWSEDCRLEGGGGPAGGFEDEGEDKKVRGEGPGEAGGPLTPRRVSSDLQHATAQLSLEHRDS
To be noted: protein: recombinant; tags: N-terminal GST; dsDNA, one strand shown. The gist of the method: as §1

A further experiment has as its target T7, ETV3L (Homo sapiens, UniProt Q6ZN32 1-361).
T7 sequence: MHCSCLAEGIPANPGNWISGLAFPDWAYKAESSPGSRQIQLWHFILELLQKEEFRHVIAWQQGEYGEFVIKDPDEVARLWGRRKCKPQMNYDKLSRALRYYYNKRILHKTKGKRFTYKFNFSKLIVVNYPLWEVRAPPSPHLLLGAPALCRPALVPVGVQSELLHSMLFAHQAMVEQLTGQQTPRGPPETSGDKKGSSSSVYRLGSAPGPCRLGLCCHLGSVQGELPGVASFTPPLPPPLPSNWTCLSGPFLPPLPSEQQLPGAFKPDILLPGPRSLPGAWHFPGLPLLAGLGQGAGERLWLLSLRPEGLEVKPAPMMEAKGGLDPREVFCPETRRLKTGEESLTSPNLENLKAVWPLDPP
To be noted: protein: recombinant; tags: N-terminal GST; dsDNA, one strand shown. Put shortly:
as §1

The next experiment addresses T8, ETS2 (Homo sapiens, UniProt P15036 1-469).
T8 sequence: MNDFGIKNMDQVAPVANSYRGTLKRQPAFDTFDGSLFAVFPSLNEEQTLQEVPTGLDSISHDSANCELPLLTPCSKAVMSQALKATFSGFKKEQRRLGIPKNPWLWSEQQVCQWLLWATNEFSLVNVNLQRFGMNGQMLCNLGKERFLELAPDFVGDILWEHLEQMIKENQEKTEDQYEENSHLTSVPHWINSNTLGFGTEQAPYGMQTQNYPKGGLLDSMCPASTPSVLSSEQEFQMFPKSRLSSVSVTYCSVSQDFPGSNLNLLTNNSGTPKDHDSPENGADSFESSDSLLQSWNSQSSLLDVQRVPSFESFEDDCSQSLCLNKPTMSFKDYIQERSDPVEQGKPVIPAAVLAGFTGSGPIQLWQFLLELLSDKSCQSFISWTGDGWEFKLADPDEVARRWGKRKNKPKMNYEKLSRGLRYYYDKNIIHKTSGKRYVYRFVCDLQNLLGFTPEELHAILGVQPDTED
The conditions noted are these: protein: recombinant; tags: N-terminal GST; dsDNA, one strand shown. The gist of the method: as §1

The next experiment concerns the target T9, SPDEF (Homo sapiens, UniProt O95238 1-335).
T9 sequence: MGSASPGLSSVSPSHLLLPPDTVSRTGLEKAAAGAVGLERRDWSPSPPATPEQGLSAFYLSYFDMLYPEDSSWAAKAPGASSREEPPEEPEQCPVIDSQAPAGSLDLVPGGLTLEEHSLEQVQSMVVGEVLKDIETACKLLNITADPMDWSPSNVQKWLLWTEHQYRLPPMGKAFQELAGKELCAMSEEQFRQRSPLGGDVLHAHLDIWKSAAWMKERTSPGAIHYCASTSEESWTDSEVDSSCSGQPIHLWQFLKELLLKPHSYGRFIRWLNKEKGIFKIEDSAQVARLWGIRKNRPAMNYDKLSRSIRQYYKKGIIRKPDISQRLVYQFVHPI
To be noted: protein: recombinant; tags: N-terminal GST; dsDNA, one strand shown. The gist of the method:
as §1

The next experiment has as its target T10, ETV7 (Homo sapiens, UniProt Q9Y603 1-341).
T10 sequence: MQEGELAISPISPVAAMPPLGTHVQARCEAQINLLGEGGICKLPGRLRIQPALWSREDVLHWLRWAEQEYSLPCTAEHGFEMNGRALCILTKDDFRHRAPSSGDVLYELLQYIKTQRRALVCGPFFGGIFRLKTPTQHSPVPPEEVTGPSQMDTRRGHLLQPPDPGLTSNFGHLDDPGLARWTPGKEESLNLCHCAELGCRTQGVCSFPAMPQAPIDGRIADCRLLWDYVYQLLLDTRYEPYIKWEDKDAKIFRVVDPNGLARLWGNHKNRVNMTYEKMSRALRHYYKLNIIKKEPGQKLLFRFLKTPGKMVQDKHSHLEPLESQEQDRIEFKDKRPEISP
The conditions noted are these: protein: recombinant; tags: N-terminal GST; dsDNA, one strand shown. Put shortly:
as §1

The target in the next experiment is T11, ELF5 (Homo sapiens, UniProt Q9UKW6-2 1-255).
T11 sequence: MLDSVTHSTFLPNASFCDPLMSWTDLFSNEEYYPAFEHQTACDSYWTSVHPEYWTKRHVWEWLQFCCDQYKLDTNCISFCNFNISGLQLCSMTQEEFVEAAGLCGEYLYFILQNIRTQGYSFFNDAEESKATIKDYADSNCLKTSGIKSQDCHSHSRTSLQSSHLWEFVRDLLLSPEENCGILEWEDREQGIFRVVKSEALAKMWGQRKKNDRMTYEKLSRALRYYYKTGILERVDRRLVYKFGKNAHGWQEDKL
To be noted: protein: recombinant; tags: N-terminal GST; dsDNA, one strand shown. The gist of the method: as §1

In another experiment the target is T12, ETV3 (Homo sapiens, UniProt P41162-2 1-143).
T12 sequence: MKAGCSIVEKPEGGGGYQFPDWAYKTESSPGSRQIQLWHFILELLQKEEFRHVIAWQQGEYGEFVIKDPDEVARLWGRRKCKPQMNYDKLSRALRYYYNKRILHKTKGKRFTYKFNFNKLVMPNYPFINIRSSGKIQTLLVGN
To be noted: protein: recombinant; tags: N-terminal GST; dsDNA, one strand shown. Put shortly: as §1

The target of another experiment is ETV6 (Homo sapiens, UniProt P41212 1-452). To be noted: protein: recombinant; tags: N-terminal GST; dsDNA, one strand shown. The gist of the method: as §1
Sequence of ETV6 (P41212 whole entry): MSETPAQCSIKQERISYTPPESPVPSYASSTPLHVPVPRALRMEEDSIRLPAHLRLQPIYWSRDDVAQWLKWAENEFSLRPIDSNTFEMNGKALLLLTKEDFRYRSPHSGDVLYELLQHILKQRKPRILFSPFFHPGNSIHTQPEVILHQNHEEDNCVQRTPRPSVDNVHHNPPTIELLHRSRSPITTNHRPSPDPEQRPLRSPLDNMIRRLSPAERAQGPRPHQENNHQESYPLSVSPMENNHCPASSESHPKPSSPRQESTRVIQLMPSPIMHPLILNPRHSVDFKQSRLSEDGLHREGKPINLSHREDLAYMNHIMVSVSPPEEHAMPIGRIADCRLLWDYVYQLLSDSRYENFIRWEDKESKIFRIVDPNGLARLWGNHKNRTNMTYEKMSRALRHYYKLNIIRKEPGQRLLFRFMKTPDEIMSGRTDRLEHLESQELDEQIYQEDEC

Sequence of HSF1 (Q00613 whole entry): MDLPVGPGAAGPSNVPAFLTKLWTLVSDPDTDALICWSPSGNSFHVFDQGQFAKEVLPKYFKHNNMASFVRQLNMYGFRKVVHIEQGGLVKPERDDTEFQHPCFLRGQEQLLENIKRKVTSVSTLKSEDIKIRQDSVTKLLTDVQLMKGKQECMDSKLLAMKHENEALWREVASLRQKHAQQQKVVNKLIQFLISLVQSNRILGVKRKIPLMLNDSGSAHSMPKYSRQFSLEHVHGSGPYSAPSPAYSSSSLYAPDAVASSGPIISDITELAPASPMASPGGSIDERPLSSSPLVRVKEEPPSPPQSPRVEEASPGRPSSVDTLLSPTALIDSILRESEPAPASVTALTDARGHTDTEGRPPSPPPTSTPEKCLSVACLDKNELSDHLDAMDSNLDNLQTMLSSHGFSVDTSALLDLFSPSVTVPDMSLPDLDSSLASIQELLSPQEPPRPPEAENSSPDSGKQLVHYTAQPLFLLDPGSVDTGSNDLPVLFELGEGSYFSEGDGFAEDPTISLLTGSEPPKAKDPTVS
Sequence of ETV1 (P50549 whole entry): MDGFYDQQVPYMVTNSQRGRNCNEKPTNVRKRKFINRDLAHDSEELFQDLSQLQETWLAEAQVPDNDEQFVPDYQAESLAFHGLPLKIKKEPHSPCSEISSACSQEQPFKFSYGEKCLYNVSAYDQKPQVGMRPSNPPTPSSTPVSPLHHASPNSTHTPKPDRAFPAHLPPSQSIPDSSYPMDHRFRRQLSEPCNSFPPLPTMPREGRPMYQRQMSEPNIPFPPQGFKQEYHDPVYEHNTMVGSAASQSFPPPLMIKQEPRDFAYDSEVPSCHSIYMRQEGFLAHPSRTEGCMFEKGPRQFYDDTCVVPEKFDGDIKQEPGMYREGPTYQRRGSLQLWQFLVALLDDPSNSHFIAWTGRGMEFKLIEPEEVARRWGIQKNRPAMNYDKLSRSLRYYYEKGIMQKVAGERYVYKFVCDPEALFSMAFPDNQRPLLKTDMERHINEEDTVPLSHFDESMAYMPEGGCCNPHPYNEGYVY
Sequence of ELF4 (Q99607 whole entry): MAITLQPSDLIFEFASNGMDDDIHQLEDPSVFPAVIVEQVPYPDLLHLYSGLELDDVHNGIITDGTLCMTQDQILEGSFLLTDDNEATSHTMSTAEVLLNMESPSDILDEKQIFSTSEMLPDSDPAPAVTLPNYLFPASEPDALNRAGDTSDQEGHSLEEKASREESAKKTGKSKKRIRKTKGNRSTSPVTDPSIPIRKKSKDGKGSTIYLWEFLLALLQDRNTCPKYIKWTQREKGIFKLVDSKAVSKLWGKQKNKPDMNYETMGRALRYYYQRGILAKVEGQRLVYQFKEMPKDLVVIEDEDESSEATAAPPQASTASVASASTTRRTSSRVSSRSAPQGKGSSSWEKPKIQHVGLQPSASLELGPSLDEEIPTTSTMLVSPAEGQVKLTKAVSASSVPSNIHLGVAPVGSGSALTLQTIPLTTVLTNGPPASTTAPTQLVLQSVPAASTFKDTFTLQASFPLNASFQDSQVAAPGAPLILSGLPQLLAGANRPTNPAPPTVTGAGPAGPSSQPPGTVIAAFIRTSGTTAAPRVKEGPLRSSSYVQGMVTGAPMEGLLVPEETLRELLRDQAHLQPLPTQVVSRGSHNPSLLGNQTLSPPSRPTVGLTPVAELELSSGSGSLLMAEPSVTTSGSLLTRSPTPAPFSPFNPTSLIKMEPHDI

For the sequence TCTCTT, the binding signal is 1.41 fold enrichment (6-mer frequency, TF over GST control) with FEV; 1.39 fold enrichment (6-mer frequency, TF over GST control) with ETV5; 1.39 fold enrichment (6-mer frequency, TF over GST control) with HSF1; 1.34 fold enrichment (6-mer frequency, TF over GST control) in the experiment with SPIC; 1.34 fold enrichment (6-mer frequency, TF over GST control) with ELF4; 1.49 fold enrichment (6-mer frequency, TF over GST control) with ELK4. The binding signal with ETV2 is 1.37 fold enrichment (6-mer frequency, TF over GST control); in the experiment with ELF3, 1.28 fold enrichment (6-mer frequency, TF over GST control); with CRX it was 1.58 fold enrichment (6-mer frequency, TF over GST control); in the experiment with ETV1, 1.42 fold enrichment (6-mer frequency, TF over GST control); with ERF it was 1.37 fold enrichment (6-mer frequency, TF over GST control); in the experiment with ETV3L it was 1.49 fold enrichment (6-mer frequency, TF over GST control). Moreover, the binding signal with ETS2 was 1.37 fold enrichment (6-mer frequency, TF over GST control); with SPDEF, 1.32 fold enrichment (6-mer frequency, TF over GST control); with ETV7, 1.17 fold enrichment (6-mer frequency, TF over GST control); with ELF5, 1.39 fold enrichment (6-mer frequency, TF over GST control); in the experiment with ETV3, 1.44 fold enrichment (6-mer frequency, TF over GST control); with ETV6, 1.36 fold enrichment (6-mer frequency, TF over GST control).

The values are drawn from paper PMC7862700, “An all-to-all approach to the identification of sequence-specific readers for epigenetic DNA modifications on cytosine”.
